Among the test systems are NCI-H23 lung; NCI-H226 lung; NCI-H322M lung; HOP-62 NSCLC; NCI-H460 lung; HOP-92 NSCLC; NCI-H522 lung; A549/ATCC NSCLC; 786-0 renal; DU-145 prostate; K-562 leukemia; MALME-3M melanoma; MDA-MB-231 breast; RXF 393 renal; SF-268 CNS; SF-295 CNS; SF-539 CNS; UACC-257 melanoma; M14 melanoma.
Assay in all cases: NCI-60 one-dose screen, 48 h (100 = growth as untreated, 0 = no growth, -100 = all killed)
What all share (conditions): 10 µM unless noted

This is part of a sample that, as a whole, favours compounds with a hit. Of some 83,000 tested, about 20% had one in any assay.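 The endpoint reported here, percent growth, reads 100 for growth as untreated, 0 for no net growth and -100 for all cells dead.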 A number with no mark means an inactive call. Calls of active or inactive are those of the source. Rule for the calls: active = growth percent below 10; inactive = the rest.

The values that follow come from PubChem BioAssay (NCI).

`CC(=O)Nc1nccs1`: the growth in the assay on NCI-H23 lung is 95%; with NCI-H226 lung it was 100%; in the assay on NCI-H322M lung it was 88.2%; in the assay with HOP-62 NSCLC it was 95.6%; in the assay on NCI-H460 lung it was 98.8%; in the assay with HOP-92 NSCLC it was 89.1%. Also, the growth in the assay on NCI-H522 lung is 87%; in the assay on A549/ATCC NSCLC it was 99.3%; in the assay with 786-0 renal, 107%; in the assay with DU-145 prostate, 107%; in the assay on K-562 leukemia, 110%; in the assay on MALME-3M melanoma it was 76.8%. Moreover, the growth in the assay with MDA-MB-231 breast is 103%; in the assay on RXF 393 renal, 98.6%; with SF-268 CNS it was 99.9%; in the assay on SF-295 CNS it was 101%; with SF-539 CNS it was 97%; in the assay on UACC-257 melanoma, 94.2%. In addition, the growth with M14 melanoma is 112%.

With `CCNCCNc1cc(-c2ccc(Cl)cc2)c(C#N)c2nc3ccccc3n12`, the growth in the assay on NCI-H23 lung was 44.7%; in the assay with NCI-H226 lung it was 56%; in the assay with NCI-H322M lung, 2.72% (active); in the assay with HOP-62 NSCLC, 1.55% (active); in the assay with NCI-H460 lung, -55.1% (active); in the assay with HOP-92 NSCLC, 53.9%. Besides, the growth with NCI-H522 lung is -41.7% (active); in the assay with A549/ATCC NSCLC, 6.12% (active); in the assay on 786-0 renal, -57.9% (active); in the assay on DU-145 prostate it was 26.4%; in the assay with K-562 leukemia it was -48.1% (active); in the assay on MALME-3M melanoma it was -80.2% (active). Besides, the growth in the assay with MDA-MB-231 breast was -57.4% (active); in the assay with RXF 393 renal, -82.9% (active); in the assay with SF-268 CNS, -12.6% (active); in the assay on SF-295 CNS, -77.6% (active); with SF-539 CNS, -91.4% (active); in the assay with UACC-257 melanoma, -79.4% (active). Also, the growth in the assay with M14 melanoma was -70.7% (active).

On to `COc1cc2c(c(OC)c1OC)C(=O)/C(=C/c1cc(C)c(O)c(C)c1)S2`, for which the growth in the assay on NCI-H23 lung was 36.9%; with NCI-H226 lung, 34.3%; in the assay on NCI-H322M lung, 40.8%; in the assay on HOP-62 NSCLC, 46.5%; with NCI-H460 lung it was 12.7%; with HOP-92 NSCLC, 54.6%. Besides, the growth in the assay with NCI-H522 lung is 14.6%; in the assay on A549/ATCC NSCLC it was 44.4%; in the assay with 786-0 renal, 42.6%; in the assay with DU-145 prostate it was 12.3%; with K-562 leukemia, 21.3%; with MALME-3M melanoma, 45.6%. Further, the growth is 37.7% in the assay with MDA-MB-231 breast; -10.4% (active) with RXF 393 renal; 56.4% with SF-268 CNS; 13.7% in the assay with SF-295 CNS; 7.47% (active) in the assay with SF-539 CNS; 78.2% with UACC-257 melanoma. The growth in the assay with M14 melanoma is 28.8%.

In the case of `c1ccc2c(c1)ncn2-c1nc2ccccc2n2c1nc1ccccc12`, the growth with NCI-H23 lung was 67.1%; in the assay on NCI-H226 lung it was 78.4%; in the assay on NCI-H322M lung, 62.9%; in the assay on HOP-62 NSCLC, 50.1%; in the assay on NCI-H460 lung it was 52.1%; with HOP-92 NSCLC, 88.5%. Moreover, the growth with NCI-H522 lung is 81.6%; in the assay with A549/ATCC NSCLC, 81.7%; in the assay on 786-0 renal, 98.3%; with DU-145 prostate it was 89%; with K-562 leukemia, 82.9%; in the assay on MALME-3M melanoma, 128%. Also, the growth with MDA-MB-231 breast is 80.7%; in the assay on RXF 393 renal, 88.8%; with SF-268 CNS, 94.3%; in the assay with SF-295 CNS it was 90.2%; with SF-539 CNS, 79.8%; in the assay on UACC-257 melanoma, 104%. The growth in the assay on M14 melanoma is 91.1%.

With `CCn1c(Sc2nnc(NC(=O)CSC(=S)N3CCCCC3)s2)nc2c1c(=O)n(C)c(=O)n2C`, the growth in the assay on NCI-H23 lung was 91.3%; with NCI-H226 lung, 86.6%; in the assay on NCI-H322M lung, 101%; in the assay with HOP-62 NSCLC it was 87.1%; in the assay on NCI-H460 lung, 101%; with HOP-92 NSCLC, 81.1%. For the same compound, the growth is 38.1% in the assay with NCI-H522 lung; 78.1% in the assay with A549/ATCC NSCLC; 92.4% with 786-0 renal; 98% in the assay with DU-145 prostate; 43.6% in the assay with K-562 leukemia; 71.5% in the assay with MALME-3M melanoma. Also, the growth is 103% with MDA-MB-231 breast; 86.2% in the assay on RXF 393 renal; 96% in the assay with SF-268 CNS; 83.9% with SF-295 CNS; 97.7% with SF-539 CNS; 94.4% with UACC-257 melanoma. Further, the growth with M14 melanoma is 67.9%.

On to `Cc1[nH]c(-c2nc3ccccc3[nH]2)c(C)c1C(=O)NNc1ccc(Cl)cc1`, for which the growth with NCI-H23 lung is 91%; in the assay on NCI-H226 lung, 84.1%; in the assay with NCI-H322M lung, 89.6%; in the assay on HOP-62 NSCLC, 98.7%; in the assay on NCI-H460 lung, 103%; in the assay on HOP-92 NSCLC, 90.6%. Besides, the growth was 80.9% in the assay with NCI-H522 lung; 93.1% in the assay on A549/ATCC NSCLC; 94.7% in the assay with 786-0 renal; 105% with DU-145 prostate; 94.1% with K-562 leukemia; 94.5% in the assay with MALME-3M melanoma. Further, the growth in the assay on MDA-MB-231 breast is 79.2%; in the assay with RXF 393 renal it was 103%; in the assay on SF-268 CNS, 95.3%; with SF-295 CNS, 109%; in the assay with SF-539 CNS, 95.7%; in the assay on UACC-257 melanoma it was 91%. In addition, the growth in the assay on M14 melanoma is 102%.

Regarding `CCc1c(C(=O)N[C@@H]2c3cc(Cl)ccc3CC[C@@H]2O)[nH]c(C)c1C(C)=O`, the growth in the assay with NCI-H23 lung was 100%; with NCI-H226 lung it was 76.5%; in the assay on NCI-H322M lung, 91.2%; with HOP-62 NSCLC it was 72.1%; in the assay on NCI-H460 lung, 33.6%; in the assay with HOP-92 NSCLC, 84.1%. The growth in the assay on NCI-H522 lung is 65.9%; in the assay on A549/ATCC NSCLC, 62%; with 786-0 renal, 89.3%; with DU-145 prostate, 94.5%; with K-562 leukemia, 69.7%; in the assay with MALME-3M melanoma, 110%. Also, the growth is 84.2% in the assay on MDA-MB-231 breast; 92.3% in the assay with RXF 393 renal; 73.2% with SF-268 CNS; 64.7% in the assay on SF-295 CNS; 67% with SF-539 CNS; 80.2% in the assay with UACC-257 melanoma. In addition, the growth with M14 melanoma is 87.4%.

In the case of `COc1ccc(-c2cc(-c3cc(OC)ccc3O)[nH]c(=O)c2C#N)cc1`, the growth with NCI-H23 lung was 59.1%; in the assay with NCI-H226 lung it was 73.8%; with NCI-H322M lung it was 94.5%; in the assay on HOP-62 NSCLC, 53.2%; with NCI-H460 lung, 41.6%; in the assay on HOP-92 NSCLC it was 31.6%. Besides, the growth in the assay on NCI-H522 lung is 15.4%; in the assay on A549/ATCC NSCLC it was 79.9%; with 786-0 renal, 57.3%; in the assay with DU-145 prostate, 79.8%; in the assay with K-562 leukemia, 23.7%; with MALME-3M melanoma, 60.7%. In addition, the growth with MDA-MB-231 breast was 45%; in the assay with RXF 393 renal it was 81.2%; with SF-268 CNS, 61.3%; with SF-295 CNS, 54%; in the assay on SF-539 CNS it was 39.4%; in the assay on UACC-257 melanoma it was 61%. The growth in the assay on M14 melanoma was 27%.
